Assay outcomes from PubChem BioAssay.
TGFb inhibitor: TGF-b pathway inhibition. HepG2 CAGA-GFP TGF-b/SMAD3 reporter, GFP fluorescence, 18 h; TGF-beta stimulated, 500 pg/mL final. Potency, µM (series often up to 46.1 µM), inactives show at the highest dose activity, negative = inhibition, actives largely listed as inhibitors. 1.2% of 410,000 active; also: % is scaled to controls: 0 for no effect and ±100 for the full control effect; nearly all actives have a fitted effect of over 65% in size
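First, reporter cells (HEPG2 CAGA-GFP) rested 2 h at 37 degrees C. Next, compounds were pinned in and TGF-beta added to 500 pg/mL final. After 18 h, GFP was imaged per cell and summed per well.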
ATXN viability: viability counter-screen for ATXN expression inhibitors. S2 cells (HEK-293 line with an ATXN2-luciferase reporter) viability, CellTiter-Fluor protease fluorescence, 24 h. Potency, µM (titrated, usually from 56.7 µM), actives largely listed as cytotoxic. 0.49% of 400,000 active. AID 651635; also: nearly all actives have a fitted effect of over 40% in size
ATXN2 expr inh: reduces ATXN2 reporter expression in HEK-293 cells; AID 1745845; HEK-293 ATXN2-luciferase reporter, luminescence, 24 h; 0.72% of 360,000 active; Potency, µM (doses to about 57 µM), for inactives: top-dose activity change, negative = inhibition, most hits filed as inhibitors; also: % is scaled to controls: 0 for no effect and ±100 for the full control effect; nearly all actives have a fitted effect of over 55% in size
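qHTS (up to 57 uM final) was run with 24 h compound exposure of reporter cells at 37 °C. Each well was multiplexed: SteadyGlo luminescence measured ATXN2-luciferase expression after a fluorogenic Gly-Phe-AFC viability readout (25 uM final).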
DT40 TDP1 CPT: DT40-hTDP1 cell growth loss with CPT; 12% of 420,000 active; AID 686979; Potency, µM (titrated, usually from 46.2 µM), for inactives: at the top dose activity change, negative = growth inhibition, hits mostly inhibitors; chicken DT40 Tdp1-/-;hTDP1 cells + 20 nM CPT, ATP luminescence, 48 h; also: % is scaled to controls: 0 for no effect and ±100 for the full control effect; nearly all actives have a fitted effect of over 55% in size
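Chicken DT40 Tdp1-/- cells stably complemented with human TDP1 were seeded at 400 cells/well in medium containing 20 nM camptothecin, exposed to pin-transferred compounds, and grown at 37 °C for at least 48 hr. Viability was read as ATP luminescence.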
HepG2 viability: kills HepG2 cells in TGF-b inhibitor counter-screen; 0.76% of 410,000 active; Potency, µM (titrated, usually from 46.1 µM), for the others: at the top dose activity change, negative = cytotoxicity, actives largely listed as cytotoxic; HepG2 CAGA-GFP viability, ATP luminescence, 18 h
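CellTiter-Glo luminescence gave cytotoxicity after 18 hours at 37 degrees C. The cells were HepG2 CAGA-GFP in 1% FBS DMEM, stimulated with 500 pg/mL TGF-beta after compound addition. %Activity was normalised to no-cell wells (complete cell-killing) and DMSO (no toxicity), and curves were fitted and classified.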
DT40 TDP1 no CPT: qHTS for Inhibitors of human tyrosyl-DNA phosphodiesterase 1 (TDP1): qHTS in cells in absence of CPT; DT40 Tdp1-/- hTDP1 cells, no CPT, ATP luminescence, 48 h; Potency, µM (highest dose often 46.2 µM), for inactives: at the highest dose activity change, negative = growth inhibition, most hits filed as inhibitors; 15% of 420,000 active; AID 686978, 2013; also: % is scaled to controls: 0 for no effect and ±100 for the full control effect; nearly all actives have a fitted effect of over 55% in size
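Growth kinetics read by CellTiter-Glo luminescence after ≥48 hr at 37 °C. Cells: DT40 Tdp1-/- stably carrying human TDP1, 400 per well, compound exposure in the absence of CPT (DMSO vehicle).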
* hit, by the source's call; i = inactive; ? = inconclusive; · = no result shown; [ ] = dose if it differs, or a comment. Shown are actives, neighbours in structure and some others; about 17% of the full set was active somewhere. Calls follow the shape of the dose curve; as a rule, active = well fitted curve in the direction sought with a large enough effect; inconclusive = small, poorly fitted or top-dose-only effect, or another doubt; inactive = no such curve, though single readings can be large; an effect the other way counts as inactive or inconclusive. Potency is read from the fitted curve at half-maximal effect.

SMILES	TGFb inhibitor	ATXN viability	ATXN2 expr inh	DT40 TDP1 CPT	HepG2 viability	DT40 TDP1 no CPT
COc1ccc2nc(N3CCCC(C(=O)NCCc4ccc(OC)c(OC)c4)C3)sc2c1 (stereo unspecified)	-4%	?	39%	?	-3%	13µM*
O=C(CC(=O)Nc1cccc(Cl)c1Cl)Nc1cccc(Cl)c1Cl	-24%	i	·	6%	-41%	?
O=c1[nH]nc(-c2ccc([N+](=O)[O-])o2)c(=O)[nH]1	9%	?	-19%	1%	5%	-8%
CNC(=S)N/N=C/c1cn(CCOc2ccccc2OC)c2ccccc12	-17%	i	25%	3.7µM*	-1%	6.5µM*
CN1CCN(CCc2ccc(Cl)c(Cl)c2)CC1	·	·	·	?	·	30µM*
Cc1ccc(C)c(CN2CCc3nnc(CNC(=O)c4cc(C)oc4C)n3CC2)c1	·	?	·	?	·	-20%
Cc1cc2ccccc2n1CCNC(=O)C1CC1	6%	i	-4%	15µM*	3%	-21%
Cc1ccc(NC(=O)CSc2nc3ccccc3nc2N2CCCC2)cc1	-2%	?	127%	12µM*	-15%	9.2µM*
OC(COCC(F)(F)C(F)(F)C(F)(F)C(F)F)Cn1c2ccc(Cl)cc2c2cc(Cl)ccc21 (stereo unspecified)	10µM*	?	?	3.7µM*	-117%	2.6µM*
COc1ccc(C2=Nc3ccccc3N(C(=O)Cc3cc(OC)cc(OC)c3)C2C(=O)NC(C)(C)C)cc1 (stereo unspecified)	·	·	·	18µM*	·	-85%
CC(O)CNc1nc2ccccc2n1-c1ncnc2sc3c(c12)CCC3 (stereo unspecified)	-7%	i	-27%	16µM*	-40%	29µM*
Cn1c(=O)c2c(nc(NCCCO)n2C/C=C/c2ccccc2)n(C)c1=O	-5%	i	2%	18µM*	-17%	18µM*
COc1ccc(CCNC(=O)c2ccc(CSc3ccccc3)o2)cc1	-3%	·	-11%	-9%	-38%	-15%
COc1cccc(NC(=O)Nc2nc(SC)ns2)c1	?	i	42%	9.2µM*	-42%	?
Fc1ccc(COc2ccc(Br)cc2CNCC2CCCO2)cc1 (stereo unspecified)	-17%	i	?	?	-16%	?
Cc1cc(C)c(OCCCn2ccnc2)c(C)c1	-3%	?	-18%	-17%	5%	1%
COc1ccc(Cc2c(C3CCCCC3)nc3ccc(Br)cn23)c(C)c1	-19%	i	-5%	16µM*	-33%	23µM*
Cc1ccc(C)c(S(=O)(=O)NCC(c2ccco2)S(=O)(=O)c2ccc(F)cc2)c1 (stereo unspecified)	11µM*	·	·	1.3µM*	-37%	1.2µM*
Fc1cccc(Cc2noc(CN3CCC(c4ccncc4)CC3)n2)c1	-17%	i	·	18µM*	-11%	13µM*
CC(=O)N1c2ccccc2C(=O)C1N1CCN(c2ccccc2)CC1 (stereo unspecified)	0%	·	·	?	1%	?
COc1ccc(NC(=O)NCCCN2CCCC2=O)c(OC)c1	1%	·	·	-3%	2%	-4%
COCC(=O)OC1CCn2c1nc1c2C(=O)C(C)=C(NC(C)=O)C1=O (stereo unspecified)	?	·	10µM*	2.6µM*	-87%	2.3µM*
COc1ccc2c(c1)c1ncn(CCN3CCCC3)c(=O)c1n2C	-2%	i	-7%	-1%	-12%	1%
CCc1noc(C)c1C(=O)Nc1cccc2ncccc12	3%	i	2%	3%	6%	10%
Cc1nc(Nc2ccc(S(=O)(=O)N3CCCCC3C)cc2)c2nnn(Cc3ccccc3)c2n1 (stereo unspecified)	?	i	-11%	?	-1%	23µM*
SMILES	TGFb inhibitor	ATXN viability	ATXN2 expr inh	DT40 TDP1 CPT	HepG2 viability	DT40 TDP1 no CPT
Cc1cc(C)cc(NC(=O)c2cc(S(=O)(=O)NCCC3=CCCCC3)ccc2F)c1	?	?	?	?	-47%	?
CC(C)(C)c1ccc(C(=O)N2CCC(=O)N([C@H](COCc3ccccc3)Cc3ccccc3)CC2)cc1	·	·	32µM*	?	·	?
COC(=O)c1sc(NC(=O)CN2CCN(c3cccc(Cl)c3)CC2)c(C(=O)OC)c1C	-15%	i	·	29µM*	-8%	33µM*
CC(C)OCCCn1c(SCC(=O)N2CCc3ccccc32)nc2ccccc2c1=O	2%	i	-2%	?	-3%	12µM*
COc1ccc(C)cc1N(CC(=O)NCCN1CCOCC1)S(=O)(=O)c1ccccc1	2%	i	6%	0%	-1%	-5%
Cc1ccc(-n2[nH]c(C)c(C=Nc3ccc(S(=O)(=O)Nc4nccs4)cc3)c2=O)cc1C	9%	i	10%	8.2µM*	-85%	18µM*
S=C(NC1CC1)N1CCN(c2ccc(Cl)cc2)CC1	3%	i	-16%	15µM*	10%	?
COc1ccc(CN2C(=O)NC3(CCCC3)C2=O)cc1F	7%	i	6%	23%	4%	25%
CC(C)NC(=O)Nc1cccc2c1O[C@H](CN(C)C(=O)NC1CCCCC1)[C@H](C)CN([C@H](C)CO)C2=O	6%	i	-2%	-14%	-1%	-5%
CCOC(=O)c1cnc(SC)nc1Oc1cccc(NC(=O)c2ccc(C)cc2)c1	-8%	i	-5%	?	5%	15µM*
Cc1sc(NC(=O)C2=COCCO2)nc1-c1ccc(Br)cc1	-8%	i	1%	?	-28%	?
Cc1cc(C(=O)N2CCN(S(=O)(=O)c3ccccc3)CC2)c(C)o1	22%	i	9%	23µM*	-10%	?
CC(=O)Nc1ccc(C2Nc3c(C)cc(C)cc3-c3cc(C)nn32)cc1 (stereo unspecified)	3%	i	9%	18µM*	-17%	?
O=C(c1ccc(Cl)c([N+](=O)[O-])c1)N1CCN(Cc2ccc3c(c2)OCO3)CC1	?	i	?	-30%	-35%	?
CCOc1ccc(N(C)C(=O)c2oc(=O)c3ccccc3c2-c2ccccc2)cc1	16µM*	·	·	18µM*	-31%	15µM*
Cc1ccc(Nc2c(F)c(F)c(F)c(F)c2C(=O)O)cc1	4%	i	3%	-4%	4%	3%
Fc1cccc(Cl)c1/C=N/n1c(-c2cccnc2)n[nH]c1=S	13%	i	7%	?	-2%	-18%
COC(=O)N/N=C\c1c(C)nn(-c2ccccc2)c1Cl	-2%	?	39%	10%	2%	-11%
